In PubChem BioAssay (NCATS):
Records with an inconclusive call do not appear. Where a call stands in place of a potency, no number is given. Calls of active or inactive are those of the source. Calls follow the shape of the dose curve; as a rule, active = well fitted cell-killing curve with a large enough effect; inconclusive = small, poorly fitted or top-dose-only effect; inactive = flat fitted curve, though single readings scatter.

Experiment: Cell Viability - H-4-II-E (AID 543); also: nearly all actives have a fitted effect of over 35% in size
Details: H-4-II-E rat hepatoma viability; series mostly up to 92.2 µM
From the text: NIH Chemical Genomics Center [NCGC]
NIH Molecular Libraries Screening Centers Network [MLSCN]
National Institutes of Environmental Health Sciences [NIEHS]
National Toxicology Program [NTP]
We have developed a 1536-well cell-based assay for quantitative high throughput screening (qHTS) against a number of cell lines to determine in vitro cytotoxicity of small molecules. This particular assay uses the H-4-II-E cell line which is derived from rat hepatoma.
NCGC Assay Protocol Summary:
The CellTiter-Glo luminescent cell viability assay (Promega) is a homogeneous method to measure the number of viable cells in culture. The end point readout of this assay is based on quantitation of intracellular ATP, an indicator of metabolic activity, using the luciferase reaction. Luciferase catalyzes the oxidation of beetle Luciferin to oxyluciferin and light in the presence of ATP. The luminescent signal is proportional to amount of ATP present.
Using the CellTiter-Glo luminescent cell viability assay, the amount of cellular ATP was measured in the H-4-II-E cell line with complete culture medium following compound treatment for 40 hours. The assay was performed in opaque white Kalypsys 1536-well plates. In the screen, tamoxifen and doxorubicin were used as positive controls. Library compounds were measured for their ability to cause acute toxicity in the cell line, as reflected by a decrease in intracellular ATP levels, in a concentration-dependent manner. […] AC50 values were determined from concentration-response data modeled with the standard Hill equation.
qHTS protocol fo CellTiter Glo H-4-II-E cellular assay
[Step] [Parameter] [Value] [Description]
1. Reagent; 5 uL; 1500 H-4-II-E cells/well
2. Time; 5 hr; 37 °C incubation
4. Controls; 23 nL; Tamoxifen 0.34 uM to 100 uM & Doxorubicin 0.02 nM to 100 uM
5. Time; 40 hr; 37 °C incubation
6. Reagent; 5 uL; CellTiter Glo reagent
7. Time; 20 min; Room Temperature
8. Detection; Luminescence; Viewlux plate reader
Keywords: cell viability, cytotoxicity, H-4-II-E cell line, luminescence, NTPHTS, NTPHTS_NCGC, NIEHS, EPA, DSSTox, MLSMR, MLSCN, NIH Roadmap, qHTS, NCGC
Potency is read from the fitted curve at half-maximal effect.

Row | Structure (SMILES) | Potency
1 | O=S(=O)(O)O | inactive
2 | CCCCCCCC/C=C\CCCCCCCC(=O)O | inactive
3 | CC(C)=O | inactive
4 | Cc1ccccc1 | inactive
5 | CC(C)(C)NC(=O)[C@@H]1C[C@@H]2CCCC[C@@H]2CN1C[C@@H](O)[C@H](Cc1ccccc1)NC(=O)[C@H](CC(N)=O)NC(=O)c1ccc2ccccc2n1 | 50.1 µM (active)
6 | CCCCCCCC(=O)O | inactive
7 | CC(O)CO (centres undefined) | inactive
8 | O=C(O)CCC(=O)C(=O)O | inactive
9 | IC(I)I | inactive
10 | Nc1ccn([C@H]2CS[C@@H](CO)O2)c(=O)n1 | inactive
11 | CCOc1ccc2c(c1)C(C)=CC(C)(C)N2 | inactive
12 | CCCCC/C=C\C/C=C\CCCCCCCC(=O)O | inactive
13 | CC1=C2[C@@H]([C@H](C)CC[C@H]2/C=C(\C)C(=O)O)[C@H](O)C1 | inactive
14 | CCOC(C)=O | inactive
